From PubChem BioAssay AID1986 (Sanford-Burnham Center for Chemical Genomics, 2009)
Hit rate of the full screen: of about 290,000 compounds, about 890 (0.31%) were called active. This is one part of a sample in which actives are shown more often than they occur. Rule as the data show it: active = inhibition mostly above about 52% (no sharp cut-off); inactive = mostly below about 76%.

Assay: cell-free HIV fusion peptide-binding blockers – biochemical, uHTS, fluorescence dequenching, primary screen (AID 1986)
Conditions: 30 min, stronger effect = higher value
[1] = measured here: repeat confirmation average inhibition, at 18.6 µM

O=C(CN1C(=O)NC2(CCCCCCC2)C1=O)N1CCN(C(=O)c2ccco2)CC1
inhibition (at 20 µM): 1.6% (inactive)

O=C(N/N=C/c1cccs1)/C(=C/c1ccccc1)NC(=O)c1ccccc1
inhibition (at 20 µM): 1.7% (inactive)

N#C/C(=N\Nc1cccc([N+](=O)[O-])c1)C(=O)c1ccc(Br)cc1
inhibition (at 20 µM): 63.4% (active)

COc1ccc2sc(C)[n+](C)c2c1
inhibition (at 20 µM): -2.6% (inactive)

COc1ccc(-n2c(C)cc(/C=C3\SC(=S)NC3=O)c2C)cc1
inhibition (at 20 µM): 32.3% (inactive)

COc1cc(/C=C2\SC(=Nc3ccccc3OC)NC2=O)ccc1O
inhibition (at 20 µM): 8.2% (inactive)

O=C(CSc1nc2scc(-c3ccco3)c2c(=O)n1-c1ccccc1)N1CCOCC1
inhibition (at 20 µM): 4.2% (inactive)

O=c1[nH]c(-[n+]2ccccc2)c(/C=N/NC([S-])=Nc2ccccc2)s1
inhibition (at 20 µM): 97.7% (inactive) | inhibition [1]: 27.6%

O=C(O)c1cc(C(=O)O)cc(-c2ccc(/C=c3/sc4nc5ccccc5n4c3=O)o2)c1
inhibition (at 20 µM): 63.3% (active)

Oc1c(C(Nc2ccccn2)c2cccnc2)cc(Cl)c2cccnc12 (stereo unspecified)
inhibition (at 20 µM): -3.6% (inactive)

O=S(=O)(NCCC1CC1(Cl)Cl)c1ccccc1 (stereo unspecified)
inhibition (at 20 µM): -2% (inactive)

O=C(O)c1cccc(Cn2c(Cl)c(/C=N/NC(=O)c3cc4ccccc4cc3O)sc2=O)c1
inhibition (at 20 µM): 61.5% (active)

c1ccc2c(c1)CC1(CCCCC1)n1nnnc1-2
inhibition (at 20 µM): -1.4% (inactive)

CC(Sc1ccccc1)C(=O)NCCc1ccccc1 (stereo unspecified)
inhibition (at 20 µM): 0.1% (inactive)

CCN1C(=O)/C(=C\c2cn(-c3ccccc3)nc2-c2cccnc2)SC1=S
inhibition (at 20 µM): 3.5% (inactive)

Oc1c(Br)cc(/C=N/n2c(-c3ccccc3)n[nH]c2=S)cc1Br
inhibition (at 20 µM): 64.4% (inactive) | inhibition [1]: 15.2%

COc1cc(C2CC(=O)Nc3c2c(=O)nc2c(C)cccn32)cc(OC)c1OC (stereo unspecified)
inhibition (at 20 µM): 0% (inactive)

COC(=O)CCSCC(=O)Nc1ccc(S(=O)(=O)N2CCOCC2)cc1OC
inhibition (at 20 µM): 0.8% (inactive)

O=C1OC(c2cccs2)=N/C1=C\c1ccc(-c2cccc(Cl)c2)o1
inhibition (at 20 µM): 55.7% (inactive) | inhibition [1]: 21.2%

O=C(O)c1ccc(/C=N/Nc2nnnn2-c2ccccc2)cc1
inhibition (at 20 µM): 2.1% (inactive)

Cc1c(C(=O)NN)sc(=S)n1C
inhibition (at 20 µM): -1.3% (inactive)

N#CC1=C(N)n2c(s/c(=C\c3ccco3)c2=O)=C(C#N)C1c1ccco1 (stereo unspecified)
inhibition (at 20 µM): 26% (inactive)

O=C(NC1CC1)C1CCN(C2CCN(C(=O)c3c(F)cccc3Cl)CC2)CC1
inhibition (at 20 µM): 3.8% (inactive)

CC(C)N1CCc2c(sc(NC(=S)NC(=O)c3ccccc3)c2C#N)C1
inhibition (at 20 µM): 81% (active)

Cc1ccc(-c2[nH]c(-c3ccc(C(=O)O)cc3)nc2-c2ccccc2)cc1
inhibition (at 20 µM): 61.6% (inactive) | inhibition [1]: 27.3%

COc1ccc(C(=O)N/N=C(\C)c2ccc3c(c2)C2C=CCC2C(c2ccccc2)N3)cc1 (stereo unspecified)
inhibition (at 20 µM): 16.5% (inactive)

CN(Cc1cc(=O)n2ccsc2n1)Cc1nc2ccccc2c(=O)[nH]1
inhibition (at 20 µM): -1.5% (inactive)

N=C1S/C(=C\c2ccc(-c3cccc(Cl)c3)o2)C(=O)N1c1nccs1
inhibition (at 20 µM): 68.1% (inactive) | inhibition [1]: 15.5%

Cc1ccc(CSc2nc3ccccc3c(=O)n2CCCC(=O)NCc2ccco2)cc1
inhibition (at 20 µM): -1.1% (inactive)

Cc1cc2ccccn2c1C(=O)c1ccc(NN)c([N+](=O)[O-])c1
inhibition (at 20 µM): -4.5% (inactive)

COc1ccc2cc(/C=C3\SC(=S)NC3=O)c(N3CCOCC3)nc2c1
inhibition (at 20 µM): 63.1% (active)

N#Cc1c(NC(=S)NC(=O)c2ccccc2)sc2c1CCC2
inhibition (at 20 µM): 14.9% (inactive)

NC(=S)Nc1ccc(Cl)cc1Cl
inhibition (at 20 µM): -1.7% (inactive)

CCOc1cc(/C=N/NC(=O)CN2CCOCC2)ccc1OCc1ccc(Cl)cc1
inhibition (at 20 µM): 0.5% (inactive)

Cc1[nH]n(-c2ccccc2)c(=O)c1/C=C1/C=c2ccccc2=N1
inhibition (at 20 µM): -2.5% (inactive)

CCOC(=O)c1ccccc1N1C(=O)C2Sc3[nH]c(=O)sc3C(/C=C/c3ccccc3)C2C1=O (stereo unspecified)
inhibition (at 20 µM): 31.6% (inactive)

CCOC(=O)/C(C#N)=C/c1ccc(N2CCN(C)CC2)cc1
inhibition (at 20 µM): 7.2% (inactive)

O=C(O)c1cccc(N2C(=O)/C(=C/c3ccc(SCc4ccc(Cl)cc4)o3)SC2=S)c1
inhibition (at 20 µM): 63% (active)

O=C(O)c1ccc(Cl)c2c1C1C=CCC1C(c1ccccn1)N2 (stereo unspecified)
inhibition (at 20 µM): -3.1% (inactive)

Cc1ccsc1/C=N/NC(=O)c1ccccn1
inhibition (at 20 µM): -0.7% (inactive)

CCCCNC(=O)Nc1nnc(SCC(=O)OCC)s1
inhibition (at 20 µM): -2.1% (inactive)

Cc1cc(C)c(C)c(N=Nc2nc3ccccc3n2C)c1C
inhibition (at 20 µM): -5.2% (inactive)

CCC(CCC(=O)Nc1cccc(C(=O)O)c1)C(=O)O (stereo unspecified)
inhibition (at 20 µM): -0.2% (inactive)

COc1ccc(CC(=O)N(C)CC(=O)Nc2ccccc2SC)cc1
inhibition (at 20 µM): 3.4% (inactive)

CC(C(=O)O)N1C(=O)/C(=C/C=C/c2ccco2)SC1=S (stereo unspecified)
inhibition (at 20 µM): 88.9% (active)

CC(=O)c1ccc(NC(=O)CCCN2C(=O)/C(=C/C(C)=C/c3ccccc3)SC2=S)cc1
inhibition (at 20 µM): 3.3% (inactive)

CC(C)Cn1c(N)c(C(=O)COC(=O)c2ccncc2)c(=O)n(C)c1=O
inhibition (at 20 µM): 0.1% (inactive)

COc1ccccc1N1C(=O)c2cccc3c(N(C)CCO)ccc(c23)C1=O
inhibition (at 20 µM): 64% (active) | inhibition [1]: 61.6%

Nc1c(C(=O)NC2CC2)sc2nc3c(c(-c4ccco4)c12)CC/C3=C/c1ccco1
inhibition (at 20 µM): 64.6% (inactive) | inhibition [1]: 21.7%

Cc1ccc(C)n1C(Cc1ccccc1)C(=O)O (stereo unspecified)
inhibition (at 20 µM): 67.3% (active)

COc1cc(/C=N/NC(N)=O)cc([N+](=O)[O-])c1O
inhibition (at 20 µM): -1.1% (inactive)

O=C(Nc1ccccc1)OC1C2CCC1C(N1CCCCC1)CC2 (stereo unspecified)
inhibition (at 20 µM): 1.6% (inactive)

CN(C)c1nc(N)c([N+](=O)[O-])c(NCc2ccccc2)n1
inhibition (at 20 µM): -1.3% (inactive)

CC(Oc1ccccc1)C(=O)Nc1oc(-c2ccco2)c(-c2ccco2)c1C#N (stereo unspecified)
inhibition (at 20 µM): 76.1% (active)

COc1cccc(/C=c2\s/c(=C/C(=O)c3ccc(C)cc3)[nH]c2=O)c1OC
inhibition (at 20 µM): 4.7% (inactive)

O=C(/C=C/c1ccco1)Nc1cc(Cl)ccc1C(=O)O
inhibition (at 20 µM): 74.9% (active)

CNC(=O)c1c(C)[nH]c(=S)c(C#N)c1-c1ccco1
inhibition (at 20 µM): 4.3% (inactive)

COc1ccc2cc(C#N)c(N3CCOCC3)nc2c1
inhibition (at 20 µM): 2.4% (inactive)

COc1ccc(Br)cc1/C=c1\sc2nc(-c3ccco3)nn2c1=O
inhibition (at 20 µM): 56.1% (active)

O=C(O)CCCN1C(=O)/C(=C/c2cn(-c3ccccc3)nc2-c2cccs2)SC1=S
inhibition (at 20 µM): 79.6% (active) | inhibition [1]: 142%

CC(=O)c1sc(NS(=O)(=O)c2ccc(C)cc2)nc1-c1ccccc1
inhibition (at 20 µM): 19.8% (inactive)

Cc1cc(/C=C(\C#N)c2nc3ccccc3[nH]2)c(C)n1C
inhibition (at 20 µM): 54% (active)

CCCOc1c(Br)cc(C(N)=O)cc1OCC
inhibition (at 20 µM): -1.3% (inactive)

Cc1ccc(NC(=O)c2ccccc2NS(=O)(=O)c2ccc(Cl)s2)cc1
inhibition (at 20 µM): 56.3% (inactive) | inhibition [1]: 29%

CCOc1cc(/C=C2\C(=O)ON=C2c2ccccc2)cc(Br)c1O
inhibition (at 20 µM): 69.6% (active) | inhibition [1]: 108%

Cc1ccc(NC(=O)c2ccc(NCCc3ccccc3)c([N+](=O)[O-])c2)cc1F
inhibition (at 20 µM): 2.5% (inactive)

COc1ccc(C(=O)C2CCCN(C(=O)c3csc(C(C)=O)c3)C2)c(C)c1 (stereo unspecified)
inhibition (at 20 µM): 1.4% (inactive)

Cc1nc2ccc(S(=O)(=O)Nc3cc(-c4nc5cccnc5s4)ccc3C)cc2s1
inhibition (at 20 µM): 3.9% (inactive)

Cn1cccc1/C=C1\SC(=S)N(NC(=O)c2ccccc2)C1=O
inhibition (at 20 µM): 35.3% (inactive)

O=C(/C=C/c1ccco1)Nc1cccc(C(=O)Nc2ccccc2C(=O)O)c1
inhibition (at 20 µM): 58.9% (inactive) | inhibition [1]: 49.8%

Cc1c(N2C(=O)/C(=C\c3ccc(N(C)C)cc3)N(C)C2=S)c(=O)n(-c2ccccc2)n1C
inhibition (at 20 µM): 52.4% (active) | inhibition [1]: 74.6%

CC(=O)Nc1ccc(S(=O)(=O)/N=C2/NC(=O)/C(=C\c3ccco3)S2)cc1
inhibition (at 20 µM): 41.2% (inactive)

N#Cc1c(Cl)nc(SCc2ccccc2)nc1-c1ccccc1
inhibition (at 20 µM): -2.7% (inactive)

C=CCn1c(SC(C)C(=O)NCc2ccc3c(c2)OCO3)nnc1C1CCCCC1 (stereo unspecified)
inhibition (at 20 µM): -0.3% (inactive)

O=C(Nc1ccccc1C(=O)O)/C(=C/c1ccc([N+](=O)[O-])cc1)NC(=O)c1ccc(Br)o1
inhibition (at 20 µM): 20.5% (inactive)

CCOc1ccc(-c2nn(-c3ccccc3)cc2/C=C2\SC(=S)N(C3CCS(=O)(=O)C3)C2=O)cc1 (stereo unspecified)
inhibition (at 20 µM): 78.9% (active) | inhibition [1]: 85%

Cc1cc(S(=O)(=O)N2CCOCC2)ccc1OCC(=O)Nc1cccc(F)c1
inhibition (at 20 µM): -1.3% (inactive)

CCOc1cc(/C=C2/C(=O)NN(c3cccc(Cl)c3)C2=O)ccc1O
inhibition (at 20 µM): 31.4% (inactive)

Cc1cc2nc(-c3ccc(SCc4ccc(C#N)cc4)nc3)[nH]c2cc1C
inhibition (at 20 µM): 8.6% (inactive)

Cc1cc(-c2ccc(Cl)s2)n[nH]1
inhibition (at 20 µM): 0% (inactive)

O=C(NC1CC1)C1CCN(C2CCN(C(=O)Cc3ccc4c(c3)OCO4)CC2)CC1
inhibition (at 20 µM): 0.5% (inactive)

Cc1ccc(-n2nc3c(c2NC(=O)c2ccc4c(c2)OCO4)CS(=O)C3)cc1 (stereo unspecified)
inhibition (at 20 µM): -0.3% (inactive)

COc1ccccc1CNC(=O)C1CCC(CNS(=O)(=O)c2ccc(F)cc2)CC1 (stereo unspecified)
inhibition (at 20 µM): -1% (inactive)

CSc1ncc(CN2CCCC(C(=O)c3ccc(C(C)(C)C)cc3)C2)cn1 (stereo unspecified)
inhibition (at 20 µM): 2.1% (inactive)

N#C/C(=C\c1ccc(-c2cccc(C(F)(F)F)c2)o1)C(=O)Nn1cnnc1
inhibition (at 20 µM): 49.6% (inactive)

Cc1ccccc1C1=N/C(=C/c2cccs2)C(=O)O1
inhibition (at 20 µM): 4.6% (inactive)

O=C(OCc1cncs1)c1cccs1
inhibition (at 20 µM): 0% (inactive)

O=C(O)C(Cc1ccccc1)N1C(=O)/C(=C/C=C/c2ccco2)SC1=S (stereo unspecified)
inhibition (at 20 µM): 69.2% (active)

COc1ccc(/C=C2\C(=O)NC(=S)N2C(=O)c2ccc(C)cc2)cc1
inhibition (at 20 µM): 63.6% (active)

COc1ccc2c(=O)cc(-c3ccccc3F)oc2c1
inhibition (at 20 µM): -1.9% (inactive)

O=S(=O)([N-]c1nc2ccccc2nc1-[n+]1ccccc1)c1ccccc1
inhibition (at 20 µM): 9.8% (inactive)

N#C/C(=C/c1ccc(-c2ccc(Br)cc2)o1)C(=O)NC1CCCCC1
inhibition (at 20 µM): 3.7% (inactive)

CCOC(=O)c1ccc2c(c1)C1C=CCC1C(C(=O)OCC)N2 (stereo unspecified)
inhibition (at 20 µM): 19.8% (inactive)
